In the library only some 21% were active in any assay of this set; here they are far more common.
AMA1-RON2 inh – disrupts binding of P. falciparum AMA1 to RON2 | AlphaScreen AMA1-biotinylated RON2 peptide binding | Potency, µM (doses to about 58.2 µM), most hits filed as inhibitors | 360,000 tested, 0.2% active | AID 720542; further: nearly all actives have a fitted effect of over 45% in size
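AMA1 (3D7) with his tag at 25 nM final met compounds first, then biotinylated RON2 peptide at 25 nM; detection used donor plus acceptor beads, 10 µg/mL apiece, read by AlphaScreen after 30 min at room temperature.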
CHX counter – affects cycloheximide protein synthesis inhibition readout, counter-screen. cell reporter, cycloheximide protein synthesis inhibition counterscreen. max response, %. 300,000 tested, 12% active. AID 2314; in the data active means max response mostly above about 13%, no sharp cut-off; inactive means mostly below about 14%; further: read at 38.3 µM for the half of the compounds with a filed dose
Pf growth 96h – P. falciparum growth inhibition at 96 hours; 320,000 tested, 6.9% active; AID 504834; P. falciparum luciferase reporter growth, 96 h; Potency, µM (highest dose often 28.7 µM), most hits filed as inhibitors
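Cell-based qHTS: luciferase-tagged P. falciparum in erythrocytes (2% hematocrit, 0.05% parasitemia final) incubated with compounds for 96 hours, 37 C, 5% CO2; luciferase detection reagent then added and luminescence measured.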
Shiga toxin inh – blocks Shiga toxin action in Vero cells; AID 2315; Vero cells, Shiga toxin protein synthesis inhibition reporter; 290,000 tested, 9.2% active; inhibition, % at 38.7 µM; in the data active means inhibition mostly above about 28%, no sharp cut-off; inactive means mostly below about 43%
Pf growth 48h – P. falciparum growth inhibition at 48 hours (one generation); AID 504832; Potency, µM (titrated, usually from 28.7 µM), hits mostly inhibitors; P. falciparum luciferase growth in erythrocytes, 48 h; 310,000 tested, 5.9% active
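Firefly luciferase activity from engineered P. falciparum reports growth; inhibitors lower the luminescent signal. Cultures contained 2% hematocrit erythrocytes at 0.1% final parasitemia.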
HCV inh – blocks hepatitis C virus | Huh7.5.1 HCVcc-Cre infection, luciferase reporter, 44 h | Potency, µM (highest dose often 41.8 µM), hits mostly inhibitors | 340,000 tested, 3.4% active | AID 651820
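Infectious HCV cell culture screen: compound-treated cells (1,000/well, pre-plated 4 h) are infected with HCVcc-Cre at roughly 0.5 moi and grown 44 h. Infection is quantified by luciferase signal after 15 min substrate incubation at room temperature.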
A number is an active result; – = inactive; ? = inconclusive; · = no result shown; [ ] = dose if it differs, or a comment. Unless noted, the call rests on the fitted dose curve; in most records, active means well fitted curve in the direction sought with a large enough effect; inconclusive means small, poorly fitted or top-dose-only effect, or another doubt; inactive means no such curve, though single readings can be large; an effect the other way counts as inactive or inconclusive.

SMILES	AMA1-RON2 inh	CHX counter	Pf growth 96h	Shiga toxin inh	Pf growth 48h	HCV inh
CC(C)NC(=O)N(Cc1ccccc1)Cc1cccs1	–	–	–	–	–	–
Cc1ccc(C)c(OCC(=O)Nc2nc3ccc([N+](=O)[O-])cc3s2)c1	–	–	–	–	–	–
COc1cccc(C(=O)Nc2cc3c(cc2C(C)=O)OCCO3)c1	–	–	10µM	–	–	?
O=C(Nc1ccnn1C1CCN(Cc2cccc(OCCO)c2)CC1)C1CC1	–	–	?	–	–	–
Cc1cnc(C(=O)OC(C(=O)Nc2cc(C(F)(F)F)ccc2Cl)c2ccccc2)cn1 (centres undefined)	–	–	10.4µM	–	14.7µM	–
Cc1cc(C)c(C#N)c(Oc2ccccc2Br)n1	–	–	–	–	–	–
CCN(CC)c1ccc2c(C)c(CO)c(=O)oc2c1	–	–	–	–	?	?
O=C(Cc1cccs1)NCc1ccc(F)cc1	–	22	–	–	–	–
COc1ccc(N2CCN(C(=O)c3ccc4c(=O)n(CCc5ccc(OC)c(OC)c5)c(=O)[nH]c4c3)CC2)cc1	–	–	–	–	?	11.2µM
CCOc1ccc(S(=O)(=O)N2CCN(C(=O)c3cc(-c4ccccc4)nn3-c3ccccc3)CC2)cc1	–	·	?	·	?	?
O=C(OCc1c(F)cccc1Cl)c1cnc(Cl)c(Cl)c1	–	–	–	–	–	10µM
COc1cc(/C=C/c2ccc3cccc(OC)c3n2)c(OC(C)=O)c([N+](=O)[O-])c1	–	–	?	–	·	8.9µM
CCOc1ccccc1OCCCC(=O)N(CC)CC(=O)Nc1c(F)cccc1F	–	·	–	·	–	–
COc1cccc2c1[C@@H]1CN(CCCCn3c(=O)[nH]c4c(sc5ncc(-c6ccccc6)nc54)c3=O)C[C@@H]1CO2	–	·	?	·	?	3.5µM
CC(C)N(Cc1ccccc1)CC(O)COc1ccc(S(=O)(=O)N2CCOCC2)cc1Cl (centres undefined)	–	–	?	–	?	?
COC(=O)C[C@@H]1OC[C@H](CO)N1S(=O)(=O)c1ccc(C)cc1	–	·	·	·	·	·
COC(=O)c1ccc(OC(=O)C23CCC(C)(C(=O)O2)C3(C)C)cc1 (centres undefined)	–	–	–	–	–	–
CCn1cnc2cc(NC(=O)c3ccco3)ccc21	–	30.0	–	–	–	–
CCCCCNC(=O)C(c1ccncc1)n1c(=O)c(-c2cc3ccccc3[nH]2)nc2ccccc21 (centres undefined)	–	·	·	·	·	·
Cc1cc(N2C(=O)CCC2=O)n(-c2ccccc2)n1	–	–	10µM	–	–	–
Cc1cccc(CN2CCN(C3CN(CCc4ccccc4)S(=O)(=O)C3)CC2)c1 (centres undefined)	–	·	·	·	·	·
O=C(COC(=O)c1ccc(O)cc1)Nc1ncc(Cl)cc1Cl	–	–	–	–	–	–
O=C(c1cc(C2CC2)nn1-c1ccccc1)N1CCN(c2ccccc2O)CC1	–	·	·	·	·	–
CC(Oc1ccccc1Cl)C(=O)N(Cc1cccs1)C1CCS(=O)(=O)C1 (centres undefined)	–	–	–	–	?	–
O=C(Nc1cc(Cl)ccc1Cl)c1ccco1	–	–	–	·	–	–
SMILES	AMA1-RON2 inh	CHX counter	Pf growth 96h	Shiga toxin inh	Pf growth 48h	HCV inh
Cc1ccsc1C(=O)N1CCCC(N(C)Cc2ccccc2)C1 (centres undefined)	–	–	–	–	–	–
CCc1ccc(NC(=O)CSc2nc3ccccc3nc2N2CCCC2)cc1	–	–	2.62µM	–	–	–
Nc1nc(-c2cccnc2)nn1C(=O)c1ccc(Cl)cc1	–	–	–	–	–	–
COc1ccc(C(=O)c2coc3ccc(O)cc23)cc1	–	46	–	43	–	–
CCCC[C@]12Cc3cc(OC)c(OC)cc3C(O1)c1c(cc(-c3ccccc3)oc1=O)O2	·	–	1.5µM	–	?	·
Cc1cc(C)c(C)c(S(=O)(=O)N2CCC(C(=O)Nc3ccc(S(=O)(=O)N4CCOCC4)cc3)CC2)c1C	–	–	?	–	?	?
CC(=O)Nc1nnc(COc2ccc(Cl)cc2)s1	–	57	–	92	–	–
COc1ccc(CN(C)C(=O)/C=C/c2ccc(S(=O)(=O)N3CCOCC3)cc2)cc1F	–	·	?	·	11.7µM	?
COc1cccc(/C=C/c2nc(C#N)c(NCC(C)C)o2)c1	–	28.8	–	85.5	–	?

Bioassay records deposited in PubChem BioAssay by National Center for Advancing Translational Sciences (NCATS).
